# Data reported in PubChem BioAssay (EPA / NIEHS).
# Inconclusive results are not listed. Activity calls are given as the source filed them. How the source made its calls: active means hit-call score of the fitted dose curve at least 0.9, where 1 is the maximum; inconclusive means response in the unintended direction; inactive means score below 0.9.
# How the values were obtained:
# [1] = target: human Endothelin Receptor Type A (ETA), EDNRA (gene 1909) (UniProt P25101); assay: NVS_GPCR_hETA: NovaScreen (NVS) G Protein-Coupled Receptor Assay for human Endothelin Receptor Type A (ETA) (AID 2283265)
# Method in brief: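 Cell-free radioligand displacement using SH-SY5Y-derived protein, 3 h incubation, filter-based scintillation counting. Primary screen in duplicate at 25 uM; actives then run in concentration-response up to 50 uM; loss of binding fitted versus DMSO.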
# [2] = target: human Adrenergic, Alpha 2A Receptor (Adra2A), ADRA2A (gene 150) (UniProt P08913); assay: NVS_GPCR_hAdra2A: NovaScreen (NVS) G Protein-Coupled Receptor Assay for human Adrenergic, Alpha 2A Receptor (Adra2A) (AID 2283257)
# Method in brief: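 Radioligand filter-binding was run on HT29-derived membranes, cell-free, read by scintillation counting 1 h after dosing. Primary screening was in duplicate at 25 uM, with concentration series in follow-up. Loss of signal versus DMSO indicates displacement.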
# [3] = target: human Adrenergic, Alpha 2c Receptor (Adra2C), ADRA2C (gene 152) (UniProt P18825); assay: NVS_GPCR_hAdra2C: NovaScreen (NVS) G Protein-Coupled Receptor Assay for human Adrenergic, Alpha 2c Receptor (Adra2C) (AID 2283259)
# Method in brief: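 Radioligand binding on Sf9-expressed receptor membranes, 1 h after chemical dosing, filter-based scintillation read-out. Loss of binding fitted positively versus DMSO; primary duplicate screen at 25 uM, actives retested in concentration series.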
# [4] = target: human Adrenergic, Beta 3 Receptor (Adrb3), ADRB3 (gene 155) (UniProt P13945); assay: NVS_GPCR_hAdrb3: NovaScreen (NVS) G Protein-Coupled Receptor Assay for human Adrenergic, Beta 3 Receptor (Adrb3) (AID 2283262)
# Method in brief: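 Membranes from SK-N-MC cells pretreated with isoproterenol and 8-bromo-cAMP were used in a radioligand competitive displacement binding assay. Binding was read by filter-based scintillation counting 1 hour after dosing. Primary screening was in duplicate at 25 uM, with concentration series in follow-up.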
# [5] = target: human Histamine 1 Receptor (H1), HRH1 (gene 3269) (UniProt P35367); assay: NVS_GPCR_hH1: NovaScreen (NVS) G Protein-Coupled Receptor Assay for human Histamine 1 Receptor (H1) (AID 2283268)
# Method in brief: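 Cell-free radioligand displacement at human H1 receptor, 1 h, filter scintillation counting; primary screen 25 uM in duplicate, hits in concentration series; loss of binding fitted vs DMSO.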
# [6] = target: D(1A) dopamine receptor (Homo sapiens) (UniProt P21728); assay: NVS_GPCR_hDRD1: NovaScreen (NVS) G Protein-Coupled Receptor Assay for human Dopamine Receptor D1 (DRD1) (AID 2283269)
# Method in brief: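 Extracted HEK293 DRD1 is incubated 1 h with compound and a tritiated or iodinated radioligand, then filtered and counted. Screening runs 25 uM in duplicate with on-plate positive and negative controls.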
# [7] = target: Muscarinic acetylcholine receptor M1 (Homo sapiens) (UniProt P11229); assay: NVS_GPCR_hM1: NovaScreen (NVS) G Protein-Coupled Receptor Assay for human Muscarinic, M1 Receptor (AID 2283270)
# Method in brief: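 Cell-free radioligand displacement using membrane protein extracted from CHO cells, read by filter-based scintillation counting 1 h after dosing. Loss of bound signal fitted versus DMSO; primary screen single concentration 25 uM in duplicate, actives followed by concentration series.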
# [8] = target: Muscarinic acetylcholine receptor M2 (Homo sapiens) (UniProt P08172); assay: NVS_GPCR_hM2: NovaScreen (NVS) G Protein-Coupled Receptor Assay for human Muscarinic, M2 Receptor (AID 2283273)
# Method in brief: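 Radioligand displacement on human M2 receptor membranes from CHO cells, 1 h incubation, filtration with scintillation counting. Primary screen in duplicate at 25 uM; actives retested in concentration series; loss of signal fitted versus DMSO.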
# [9] = target: human Muscarinic, M4 Receptor, CHRM4 (gene 1132) (UniProt P08173); assay: NVS_GPCR_hM4: NovaScreen (NVS) G Protein-Coupled Receptor Assay for human Muscarinic, M4 Receptor (AID 2283274)
# Method in brief: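 Cell-free radioligand displacement using CHO-derived human M4 receptor protein, 1 h after dosing; bound radioactivity by filtration and scintillation counting. Primary screen single 25 uM duplicate, actives followed in concentration series.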
# [10] = target: Muscarinic acetylcholine receptor M5 (Homo sapiens) (UniProt P08912); assay: NVS_GPCR_hM5: NovaScreen (NVS) G Protein-Coupled Receptor Assay for human Muscarinic, M5 Receptor (AID 2283275)
# Method in brief: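 Radioligand displacement on CHO-derived membrane preparations, 1 h, filter-based scintillation counting. Single-concentration duplicate screen at 25 uM; hits (e.g. 30% inhibition) retested in singleton concentration-response up to 50 uM. Loss of binding fitted versus DMSO.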
# [11] = target: human Neuropeptide Receptor Y1 (NPY1), NPY1R (gene 4886) (UniProt P25929); assay: NVS_GPCR_hNPY1: NovaScreen (NVS) G Protein-Coupled Receptor Assay for human Neuropeptide Receptor Y1 (NPY1) (AID 2283276)
# Method in brief: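 Cell-free radioligand binding using receptor extracted from SK-N-MC cells, 1 h incubation, filter-based scintillation counting. Primary screen single concentration 25 uM in duplicate; actives followed in concentration series. Loss of bound signal scored versus DMSO.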
# [12] = target: human Adrenergic, Beta 1 Receptor (Adrb1), ADRB1 (gene 153) (UniProt P08588); assay: NVS_GPCR_hAdrb1: NovaScreen (NVS) G Protein-Coupled Receptor Assay for human Adrenergic, Beta 1 Receptor (Adrb1) (AID 2283258)
# Method in brief: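 Cell-free radioligand displacement on receptor from human neuroepithelioma cells; 2 h after dosing, filter-based scintillation counting. Primary screen in duplicate at 25 uM, actives retested in concentration series; loss of signal vs DMSO baseline.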
# [13] = target: human Dopamine Receptor D2 (DRD2), DRD2 (gene 1813) (UniProt P14416); assay: NVS_GPCR_hDRD2s: NovaScreen (NVS) G Protein-Coupled Receptor Assay for human Dopamine Receptor D2 (DRD2) (AID 2283266)
# Method in brief: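 Radioligand displacement used human DRD2 membranes extracted from CHO cells and was read by filter-based scintillation counting after 1.5 hours. Primary screening was in duplicate at 25 uM. Loss of signal versus DMSO was fitted, with concentration series in follow-up.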
# [14] = target: human Leukotriene B4 Receptor 1 (LTB4-BLT1), LTB4R (gene 1241) (UniProt Q15722); assay: NVS_GPCR_hLTB4_BLT1: NovaScreen (NVS) G Protein-Coupled Receptor Assay for human Leukotriene B4 Receptor 1 (LTB4-BLT1) (AID 2283271)
# Method in brief: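 Radioligand displacement binding on receptor extracted from human neutrophils, cell-free, 1 h after dosing; filter-based scintillation counting. Primary screen in duplicate at 25 uM, actives retested in concentration-response up to 50 uM; loss of signal versus DMSO.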
# [15] = target: human Dopamine Receptor D4.4 (DRD4.4), DRD4 (gene 1815) (UniProt P21917); assay: NVS_GPCR_hDRD4.4: NovaScreen (NVS) G Protein-Coupled Receptor Assay for human Dopamine Receptor D4.4 (DRD4.4) (AID 2283264)
# Method in brief: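 Radioligand displacement on human DRD4.4 from CHO-derived membranes, 1 hour incubation, bound counts read by filtration and scintillation. Primary screen in duplicate at 25 uM; actives followed up in concentration series.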
# [16] = target: Muscarinic acetylcholine receptor M3 (Homo sapiens) (UniProt P20309); assay: NVS_GPCR_hM3: NovaScreen (NVS) G Protein-Coupled Receptor Assay for human Muscarinic, M3 Receptor (AID 2283272)
# Method in brief: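 Radioligand displacement binding on human M3 receptor in CHO-derived membranes, 1 h incubation, filter-based scintillation counting. Primary screen in duplicate at 25 uM; actives followed up in concentration series; loss of signal versus DMSO.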
# [17] = target: Neuropeptide Y receptor type 2 (Homo sapiens) (UniProt P49146); assay: NVS_GPCR_hNPY2: NovaScreen (NVS) G Protein-Coupled Receptor Assay for human Neuropeptide Receptor Y2 (NPY2) (AID 2283277)
# Method in brief: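 Radioligand binding on membranes extracted from SK-N-MC cells, cell-free, read 1 h after dosing by filter-based scintillation counting. Loss of signal vs DMSO. Primary screen in duplicate at 25 uM; actives followed up in concentration-response up to 50 uM.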
# [18] = target: Type-1 angiotensin II receptor (Homo sapiens) (UniProt P30556); assay: NVS_GPCR_hAT1: NovaScreen (NVS) G Protein-Coupled Receptor Assay for human Angiotensin II receptor type 1 (AT1) (AID 2283263)
# Method in brief: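 Membranes from KAN-TS cells; radioligand competitive displacement, 3 h, filtration and scintillation counting. Single-point duplicate screen at 25 uM, then concentration-response up to 50 uM for hits; loss of signal fitted versus DMSO.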
# [19] = target: human Endothelin Receptor Type B (ETB), EDNRB (gene 1910) (UniProt P24530); assay: NVS_GPCR_hETB: NovaScreen (NVS) G Protein-Coupled Receptor Assay for human Endothelin Receptor Type B (ETB) (AID 2283267)
# Method in brief: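 Human astrocytoma cell membranes; radioligand competitive binding read by filter scintillation counting 4 hours after dosing. Single-concentration duplicate screen at 25 uM, then singleton concentration-response up to 50 uM; loss of signal versus DMSO.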
# [20] = target: Beta-2 adrenergic receptor (Homo sapiens) (UniProt P07550); assay: NVS_GPCR_hAdrb2: NovaScreen (NVS) G Protein-Coupled Receptor Assay for human Adrenergic, Beta 2 Receptor (Adrb2) (AID 2283261)
# Method in brief: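 Filter-based radioligand binding using receptor prepared from CHO cells, 1 h incubation, scintillation counting. Primary screen in duplicate at 25 uM, actives retested in concentration series; loss of binding relative to DMSO.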
# human Muscarinic, M4 Receptor, CHRM4 (gene 1132), sequence (P08173 whole entry, looked up): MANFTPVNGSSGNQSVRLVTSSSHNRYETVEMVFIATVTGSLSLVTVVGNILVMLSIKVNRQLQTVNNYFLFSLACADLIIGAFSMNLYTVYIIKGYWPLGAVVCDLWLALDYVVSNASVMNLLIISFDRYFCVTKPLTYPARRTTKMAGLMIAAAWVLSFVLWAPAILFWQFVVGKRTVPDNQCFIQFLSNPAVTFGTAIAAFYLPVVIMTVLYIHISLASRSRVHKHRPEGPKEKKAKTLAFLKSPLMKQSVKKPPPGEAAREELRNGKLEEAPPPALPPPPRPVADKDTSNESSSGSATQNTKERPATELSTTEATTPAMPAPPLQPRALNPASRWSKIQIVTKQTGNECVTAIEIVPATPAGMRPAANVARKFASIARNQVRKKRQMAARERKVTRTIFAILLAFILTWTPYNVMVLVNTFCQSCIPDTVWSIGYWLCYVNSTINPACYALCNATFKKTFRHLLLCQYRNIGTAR
# human Adrenergic, Alpha 2c Receptor (Adra2C), ADRA2C (gene 152), sequence (P18825 whole entry, looked up): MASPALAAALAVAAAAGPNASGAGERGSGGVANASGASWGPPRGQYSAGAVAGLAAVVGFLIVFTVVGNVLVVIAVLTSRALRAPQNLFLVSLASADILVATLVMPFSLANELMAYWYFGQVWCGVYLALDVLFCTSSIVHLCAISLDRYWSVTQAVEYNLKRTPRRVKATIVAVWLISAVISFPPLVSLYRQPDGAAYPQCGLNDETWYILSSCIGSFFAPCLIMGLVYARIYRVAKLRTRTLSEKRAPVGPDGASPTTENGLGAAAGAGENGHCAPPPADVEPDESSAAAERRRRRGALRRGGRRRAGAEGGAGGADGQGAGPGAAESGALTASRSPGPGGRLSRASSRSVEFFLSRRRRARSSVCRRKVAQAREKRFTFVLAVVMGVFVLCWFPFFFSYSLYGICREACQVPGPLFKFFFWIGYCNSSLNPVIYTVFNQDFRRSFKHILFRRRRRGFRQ
# Muscarinic acetylcholine receptor M3 (Homo sapiens), sequence (P20309 whole entry, looked up): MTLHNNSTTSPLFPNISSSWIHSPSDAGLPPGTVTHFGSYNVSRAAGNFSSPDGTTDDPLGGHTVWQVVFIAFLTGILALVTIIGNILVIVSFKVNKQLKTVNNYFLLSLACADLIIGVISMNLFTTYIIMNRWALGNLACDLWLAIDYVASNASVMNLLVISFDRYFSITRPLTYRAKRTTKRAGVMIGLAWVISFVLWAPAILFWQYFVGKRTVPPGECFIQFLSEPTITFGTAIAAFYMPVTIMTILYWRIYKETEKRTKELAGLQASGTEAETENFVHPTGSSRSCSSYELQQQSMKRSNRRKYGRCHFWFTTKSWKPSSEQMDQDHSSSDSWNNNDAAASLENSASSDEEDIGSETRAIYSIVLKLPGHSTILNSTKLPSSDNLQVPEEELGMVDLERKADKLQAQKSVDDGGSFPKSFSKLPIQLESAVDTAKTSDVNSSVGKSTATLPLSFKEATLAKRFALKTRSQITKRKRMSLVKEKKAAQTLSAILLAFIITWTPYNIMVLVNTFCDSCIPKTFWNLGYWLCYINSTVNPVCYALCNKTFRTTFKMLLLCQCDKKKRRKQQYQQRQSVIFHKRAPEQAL
# Muscarinic acetylcholine receptor M5 (Homo sapiens), sequence (P08912 whole entry, looked up): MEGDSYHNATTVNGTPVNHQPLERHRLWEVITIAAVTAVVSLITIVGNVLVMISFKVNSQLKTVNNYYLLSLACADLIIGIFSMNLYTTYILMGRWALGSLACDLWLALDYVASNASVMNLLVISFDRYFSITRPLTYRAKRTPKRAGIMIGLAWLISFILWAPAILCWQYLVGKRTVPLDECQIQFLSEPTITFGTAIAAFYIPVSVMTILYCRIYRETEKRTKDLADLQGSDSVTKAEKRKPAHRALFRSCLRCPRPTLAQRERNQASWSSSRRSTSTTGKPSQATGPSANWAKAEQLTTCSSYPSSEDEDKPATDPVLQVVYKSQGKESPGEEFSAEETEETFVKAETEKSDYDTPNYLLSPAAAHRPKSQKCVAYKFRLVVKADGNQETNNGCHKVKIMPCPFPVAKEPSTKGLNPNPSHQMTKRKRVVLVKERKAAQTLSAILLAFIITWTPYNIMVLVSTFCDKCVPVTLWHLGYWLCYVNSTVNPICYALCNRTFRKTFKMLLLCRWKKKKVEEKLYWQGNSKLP
# human Neuropeptide Receptor Y1 (NPY1), NPY1R (gene 4886), sequence (P25929 whole entry, looked up): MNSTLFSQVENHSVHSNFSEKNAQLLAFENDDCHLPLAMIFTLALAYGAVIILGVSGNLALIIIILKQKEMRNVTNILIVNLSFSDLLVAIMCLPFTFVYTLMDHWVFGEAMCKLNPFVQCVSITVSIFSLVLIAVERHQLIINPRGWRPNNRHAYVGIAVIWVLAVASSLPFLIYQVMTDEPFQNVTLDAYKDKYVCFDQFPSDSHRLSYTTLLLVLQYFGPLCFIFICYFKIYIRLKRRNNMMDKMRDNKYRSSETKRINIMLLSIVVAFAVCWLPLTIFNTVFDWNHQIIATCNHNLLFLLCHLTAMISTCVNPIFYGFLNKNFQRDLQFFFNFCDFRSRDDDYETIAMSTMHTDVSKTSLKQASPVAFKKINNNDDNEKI
# human Dopamine Receptor D4.4 (DRD4.4), DRD4 (gene 1815), sequence (P21917 whole entry, looked up): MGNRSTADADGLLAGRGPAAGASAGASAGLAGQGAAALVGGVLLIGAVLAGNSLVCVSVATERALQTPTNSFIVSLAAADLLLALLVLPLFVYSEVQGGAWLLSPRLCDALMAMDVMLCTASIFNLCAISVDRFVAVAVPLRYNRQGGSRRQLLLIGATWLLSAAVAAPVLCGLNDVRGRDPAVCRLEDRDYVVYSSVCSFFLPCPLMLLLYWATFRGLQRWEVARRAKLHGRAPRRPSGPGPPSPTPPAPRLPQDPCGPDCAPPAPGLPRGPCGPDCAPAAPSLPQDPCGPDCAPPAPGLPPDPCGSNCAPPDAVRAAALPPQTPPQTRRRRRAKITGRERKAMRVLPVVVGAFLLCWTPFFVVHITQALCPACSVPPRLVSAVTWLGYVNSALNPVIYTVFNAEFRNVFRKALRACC
# human Histamine 1 Receptor (H1), HRH1 (gene 3269), sequence (P35367 whole entry, looked up): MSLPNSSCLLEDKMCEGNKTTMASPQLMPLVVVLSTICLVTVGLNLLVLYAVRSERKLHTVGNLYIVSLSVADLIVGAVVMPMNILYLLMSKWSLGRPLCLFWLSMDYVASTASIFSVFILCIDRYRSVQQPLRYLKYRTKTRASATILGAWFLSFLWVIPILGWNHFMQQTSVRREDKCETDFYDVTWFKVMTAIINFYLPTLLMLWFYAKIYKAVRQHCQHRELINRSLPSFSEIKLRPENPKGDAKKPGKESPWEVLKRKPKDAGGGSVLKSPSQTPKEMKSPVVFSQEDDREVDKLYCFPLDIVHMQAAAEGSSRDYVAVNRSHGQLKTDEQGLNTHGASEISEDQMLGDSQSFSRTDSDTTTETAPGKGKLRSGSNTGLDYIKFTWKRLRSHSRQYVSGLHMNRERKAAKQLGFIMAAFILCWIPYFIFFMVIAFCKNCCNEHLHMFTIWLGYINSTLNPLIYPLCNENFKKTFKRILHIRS
# D(1A) dopamine receptor (Homo sapiens), sequence (P21728 whole entry, looked up): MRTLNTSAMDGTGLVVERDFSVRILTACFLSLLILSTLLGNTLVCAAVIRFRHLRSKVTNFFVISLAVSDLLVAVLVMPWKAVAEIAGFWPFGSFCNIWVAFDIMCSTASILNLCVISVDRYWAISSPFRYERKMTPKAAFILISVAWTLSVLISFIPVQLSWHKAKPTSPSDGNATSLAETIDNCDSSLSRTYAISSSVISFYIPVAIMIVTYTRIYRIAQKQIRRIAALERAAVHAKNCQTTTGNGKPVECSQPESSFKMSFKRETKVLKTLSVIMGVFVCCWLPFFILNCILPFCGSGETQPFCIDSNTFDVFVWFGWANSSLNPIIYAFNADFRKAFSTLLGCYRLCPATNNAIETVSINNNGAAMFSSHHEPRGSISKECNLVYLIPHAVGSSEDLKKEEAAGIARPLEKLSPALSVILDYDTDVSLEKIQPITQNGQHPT
# Muscarinic acetylcholine receptor M2 (Homo sapiens), sequence (P08172 whole entry, looked up): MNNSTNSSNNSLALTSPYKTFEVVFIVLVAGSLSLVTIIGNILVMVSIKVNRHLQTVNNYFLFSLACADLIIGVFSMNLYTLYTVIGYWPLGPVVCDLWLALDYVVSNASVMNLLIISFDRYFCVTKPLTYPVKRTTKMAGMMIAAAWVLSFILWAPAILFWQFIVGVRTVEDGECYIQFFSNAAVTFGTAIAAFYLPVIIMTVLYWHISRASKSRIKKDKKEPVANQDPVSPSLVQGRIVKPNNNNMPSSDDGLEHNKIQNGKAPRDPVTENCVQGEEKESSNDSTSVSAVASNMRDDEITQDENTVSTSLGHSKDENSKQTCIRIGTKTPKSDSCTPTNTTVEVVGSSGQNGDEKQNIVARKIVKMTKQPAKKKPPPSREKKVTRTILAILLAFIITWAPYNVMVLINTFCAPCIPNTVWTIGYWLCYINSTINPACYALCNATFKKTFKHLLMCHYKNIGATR
# human Adrenergic, Alpha 2A Receptor (Adra2A), ADRA2A (gene 150), sequence (P08913 whole entry, looked up): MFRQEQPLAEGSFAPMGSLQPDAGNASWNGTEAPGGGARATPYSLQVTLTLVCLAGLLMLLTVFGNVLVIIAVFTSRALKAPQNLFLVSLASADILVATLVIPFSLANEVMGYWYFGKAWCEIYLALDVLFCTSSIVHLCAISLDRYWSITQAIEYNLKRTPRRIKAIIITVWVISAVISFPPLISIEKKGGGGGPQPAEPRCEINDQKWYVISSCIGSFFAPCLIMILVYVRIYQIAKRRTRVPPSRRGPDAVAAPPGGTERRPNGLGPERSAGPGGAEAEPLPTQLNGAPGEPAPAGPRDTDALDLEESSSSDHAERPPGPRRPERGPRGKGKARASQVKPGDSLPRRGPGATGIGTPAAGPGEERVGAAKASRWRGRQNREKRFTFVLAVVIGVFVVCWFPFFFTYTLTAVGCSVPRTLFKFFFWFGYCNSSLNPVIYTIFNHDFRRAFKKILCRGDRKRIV
smiles,measurement,setting,value
CC[C@H](C)C(=O)O[C@H]1C[C@H](O)C=C2C=C[C@H](C)[C@H](CC[C@@H](O)C[C@@H](O)CC(=O)O)[C@H]21,outcome,[1],inactive
CCn1nc(C)c2c1C(=O)NCC(c1ccc(O)cc1)=N2,outcome,[2],inactive
same,outcome,[3],inactive
same,outcome,[4],inactive
same,outcome,[5],inactive
same,outcome,[6],inactive
same,outcome,[7],inactive
same,outcome,[8],inactive
same,outcome,[9],inactive
same,outcome,[10],inactive
same,outcome,[11],inactive
CCCCCCCCCC,outcome,[12],inactive
same,outcome,[3],inactive
same,outcome,[13],inactive
same,outcome,[6],inactive
same,outcome,[8],inactive
same,outcome,[9],inactive
same,outcome,[11],inactive
CCCCCCCC1CCC(=O)O1 (stereo not given),outcome,[14],inactive
O=S(=O)(O)c1ccc(N=Nc2c(O)ccc3cc(S(=O)(=O)O)ccc23)cc1,outcome,[2],inactive
same,AC50,[15],32 µM (active)
same,AC50,[13],8.72 µM (active)
same,AC50,[6],38.4 µM (active)
same,outcome,[16],inactive
same,outcome,[9],inactive
CCCCCCCCN(C)C,outcome,[4],inactive
same,outcome,[5],inactive
CCCCCCCCCCCCCCCCOS(=O)(=O)O,AC50,[12],3.47 µM (active)
same,AC50,[3],3.6 µM (active)
same,AC50,[15],12.5 µM (active)
same,outcome,[13],inactive
same,AC50,[5],18.1 µM (active)
same,AC50,[6],4.49 µM (active)
same,AC50,[16],8.33 µM (active)
same,AC50,[10],8.94 µM (active)
same,outcome,[17],inactive
OC(CCl)CCl,AC50,[2],25 µM (active)
O=C(NO)C1(NS(=O)(=O)c2ccc(Oc3ccc(F)cc3)cc2)CCOCC1,AC50,[2],25 µM (active)
same,AC50,[15],25 µM (active)
NC(N)=O,outcome,[14],inactive
Cc1nccn1-c1ccc(Sc2cccc(C3(C(N)=O)CCOCC3)c2)cc1,outcome,[18],inactive
same,AC50,[7],7.4 µM (active)
same,outcome,[16],inactive
same,AC50,[8],6.6 µM (active)
same,AC50,[9],6.73 µM (active)
same,outcome,[10],inactive
NNC(=O)c1ccncc1,outcome,[2],inactive
OCC(CO)(CO)CO,outcome,[4],inactive
same,outcome,[19],inactive
same,outcome,[14],inactive
c1ccc(C(O[C@@H]2CCCN(CCc3ccc4c(c3)OCO4)C2)c2ccccc2)cc1,AC50,[2],18 µM (active)
same,AC50,[12],25 µM (active)
same,AC50,[3],2.51 µM (active)
same,AC50,[20],13.5 µM (active)
same,outcome,[4],inactive
same,AC50,[15],14.8 µM (active)
same,AC50,[13],5.47 µM (active)
same,AC50,[5],5.62 µM (active)
same,AC50,[6],4.11 µM (active)
same,AC50,[7],0.031 µM (active)
same,AC50,[16],0.0184 µM (active)
same,AC50,[8],0.0461 µM (active)
same,AC50,[9],0.0501 µM (active)
same,AC50,[10],0.00937 µM (active)
same,outcome,[11],inactive
